Data reported in PubChem BioAssay (NCATS).
Values joined by “and” are separate entries in the source; they are usually repeats but may differ in a detail not shown here. Equal entries are not always repeated. Records with an inconclusive call do not appear. Active and inactive are the calls of the source. Unless noted, calls follow the shape of the dose curve; as a rule, active = well fitted curve in the direction sought with a large enough effect; inconclusive = small, poorly fitted or top-dose-only effect, or another doubt; inactive = no such curve, though single readings can be large; an effect the other way counts as inactive or inconclusive.

Experiments:
[1] = target: Cellular tumor antigen p53 (Homo sapiens) (UniProt P04637); assay: Primary qHTS for small molecule compounds that upregulate eGFP-tagged delta133p53alpha (in N-terminal) cells. (AID 2060322); conditions: NCI-H358 eGFP-delta133p53alpha fluorescence, 24 h; activation: hits give high values; also: nearly all actives have a fitted effect of over 75% in size; also: potency is read from the fitted curve at half-maximal effect;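 as to activation: cells pre-induced with doxycycline then dosed without doxycycline; series mostly up to about 56 µM; 0% = DMSO vehicle and 100% = reference activator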
Chain of Cellular tumor antigen p53 (Homo sapiens) (P04637 whole entry, looked up): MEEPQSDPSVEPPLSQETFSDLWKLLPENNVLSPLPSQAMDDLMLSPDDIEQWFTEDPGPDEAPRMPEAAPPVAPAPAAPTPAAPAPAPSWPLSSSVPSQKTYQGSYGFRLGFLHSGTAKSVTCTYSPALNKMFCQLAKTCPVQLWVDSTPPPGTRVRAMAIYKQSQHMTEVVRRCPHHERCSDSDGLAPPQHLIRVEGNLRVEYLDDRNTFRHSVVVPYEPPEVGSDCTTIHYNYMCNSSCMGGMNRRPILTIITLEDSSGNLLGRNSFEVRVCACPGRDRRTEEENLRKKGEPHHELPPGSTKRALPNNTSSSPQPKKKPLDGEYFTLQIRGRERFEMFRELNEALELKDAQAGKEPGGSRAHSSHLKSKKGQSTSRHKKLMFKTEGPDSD
Summary of the method: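 NCI-H358 cells pre-induced 24 h with 10 ng/ml doxycycline for eGFP-delta133p53alpha, plated dox-free and exposed 24 h at 37C to titrated compounds. Fixed, Hoechst-stained; gated GFP peak intensity by laser scanning cytometry, normalized to DMSO (0%) and 57.5 uM 5-azacytidine (100%).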

[2] = target: Aldehyde dehydrogenase, mitochondrial (Homo sapiens) (UniProt P05091); assay: qHTS for Inhibitors of the Aldehyde Dehydrogenase Family (ALDH2) Validation screens (AID 2061302; active = well fitted inhibition curve with a large enough effect; title and protocol of this record describe different tests;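 also: plate controls were DMSO vehicle for no effect and maximal DPI positive control response for full effect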)
[3] = target: Retinaldehyde dehydrogenase 3 (Homo sapiens) (UniProt P47895); assay: qHTS for Inhibitors of the Aldehyde Dehydrogenase Family (ALDH1A3) Validation screen (AID 2061312); also: % is scaled to controls: 0 for no effect and ±100 for the full control effect; nearly all actives have a fitted effect of over 45% in size
[4] = target: Aldehyde dehydrogenase, mitochondrial (Homo sapiens) (UniProt P05091); assay: qHTS for Inhibitors of the Aldehyde Dehydrogenase Family (ALDH2) Confirmatory screens (AID 2061303; active = well fitted inhibition curve with a large enough effect; title and protocol of this record describe different tests; also: % is scaled to controls: 0 for no effect and ±100 for the full control effect; nearly all actives have a fitted effect of over 45% in size)
[5] = qHTS for Inhibitors of the Aldehyde Dehydrogenase Family (ALDH1A2, ALDH1A3, ALDH2, ALDH3A1) (AID 2061307); also: % is scaled to controls: 0 for no effect and ±100 for the full control effect; nearly all actives have a fitted effect of over 50% in size
[6] = target: Aldehyde dehydrogenase, mitochondrial (Homo sapiens) (UniProt P05091); assay: qHTS for Inhibitors of the Aldehyde Dehydrogenase Family (ALDH2) Primary screen (AID 2061308);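 also: plate controls were vehicle for no effect and reference inhibitor for full effect; nearly all actives have a fitted effect of over 55% in size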
[7] = target: Retinaldehyde dehydrogenase 3 (Homo sapiens) (UniProt P47895); assay: qHTS for Inhibitors of the Aldehyde Dehydrogenase Family (ALDH1A3) Confirmatory screens (AID 2061311); also: nearly all actives have a fitted effect of over 60% in size; also: potency is read from the fitted curve at half-maximal effect
[8] = target: Retinal dehydrogenase 2 (Homo sapiens) (UniProt O94788); assay: qHTS for Inhibitors of the Aldehyde Dehydrogenase Family (ALDH1A2) Confirmation screens (AID 2061314); also: % is scaled to controls: 0 for no effect and ±100 for the full control effect; nearly all actives have a fitted effect of over 65% in size
[9] = target: Retinaldehyde dehydrogenase 3 (Homo sapiens) (UniProt P47895); assay: qHTS for Inhibitors of the Aldehyde Dehydrogenase Family (ALDH1A3) Primary screen (AID 2061315);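 also: plate controls were DMSO vehicle for no effect and reference inhibitor for full effect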
[10] = target: Aldehyde dehydrogenase 1A1 (Homo sapiens) (UniProt P00352); assay: qHTS for Inhibitors of the Aldehyde Dehydrogenase Family (ALDH1A1) Confirmatory screens (AID 2061316); also: nearly all actives have a fitted effect of over 65% in size
[11] = BET inhibitor-based combinations targeting novel dependencies in MECOM-rearranged (r) AML: SET-2 cell line (AID 2202231); conditions: SET-2 AML cells viability, CellTiter-Glo luminescence, 48 h; viability: hits give low values, concentration not given here; also: nearly all actives have a fitted effect of over 35% in size; also: potency is read from the fitted curve at half-maximal effect;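 as to viability: plate controls were DMSO treated cells for no effect and wells without cells for full effect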
Summary of the method: (§1)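 Readout: CellTiter-Glo luminescence. Exposure: 48 h, 11 concentrations, 500 cells/well. Metric: AUC and within-line Z-AUC after DMSO/empty-well normalization.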

[12] = BET inhibitor-based combinations targeting novel dependencies in MECOM-rearranged (r) AML: HNT-34 cell line (AID 2202234); also: nearly all actives have a fitted effect of over 35% in size; also: potency is read from the fitted curve at half-maximal effect
Summary of the method: (§2)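 Seeding density was 500 cells/well, and drug exposure lasted 48 hr under standard culture conditions. Read-out used CellTiter-Glo reagent with a 15 min room-temperature incubation before luminescence measurement; AUC and Z-AUC summarize the normalized responses.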

[13] = BET inhibitor-based combinations targeting novel dependencies in MECOM-rearranged (r) AML: MV-4-11 cell line (AID 2202233); also: nearly all actives have a fitted effect of over 45% in size; also: potency is read from the fitted curve at half-maximal effect
Summary of the method: as §2

[14] = BET inhibitor-based combinations targeting novel dependencies in MECOM-rearranged (r) AML: UCSD-AML1 cell line (AID 2202235);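 also: series mostly up to about 46 µM; plate controls were DMSO vehicle wells for no effect and blank wells for full effect; nearly all actives have a fitted effect of over 40% in size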
Summary of the method: as §2

[15] = BET inhibitor-based combinations targeting novel dependencies in MECOM-rearranged (r) AML: OCI-AML3 cell line (AID 2202232); conditions: Potency: OCI-AML3 viability; also: nearly all actives have a fitted effect of over 35% in size; also: potency is read from the fitted curve at half-maximal effect
Summary of the method: as §1

[16] = BET inhibitor-based combinations targeting novel dependencies in MECOM-rearranged (r) AML: AML-191 cell line (AID 2202236; also: nearly all actives have a fitted effect of over 35% in size; also: potency is read from the fitted curve at half-maximal effect)
Summary of the method: as §1

[17] = BET inhibitor-based combinations targeting novel dependencies in MECOM-rearranged (r) AML: AML-194 cell line (AID 2202237;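 also: plate controls were vehicle wells for no effect and wells without cells for full effect; nearly all actives have a fitted effect of over 40% in size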)
Summary of the method: as §1

OC[C@H]1NC[C@@H](O)[C@@H]1O
inactive: activation [1] 4.88% | Potency [2] | Potency [3]

CCCCOC(=O)NS(=O)(=O)c1sc(CC(C)C)cc1-c1ccc(Cn2c(CC)nc3c(C)cc(C)nc32)cc1
inactive: activation [1] -46.4% | Potency [2] | Potency [3]

CC(C)(C)c1ccc(C(=O)CCCN2CCC(OC(c3ccccc3)c3ccccc3)CC2)cc1
inactive: activation [1] -44.6% | Potency [2] | Potency [3]

CNC(=O)c1cc2c(cn1)[nH]c1ccccc12
inactive: activation [1] 11.5% | Potency [2] | Potency [3]

CCN(CC)CCOC(=O)c1ccc(N)cc1
inactive: activation [1] -14.2% and -16.3% | Potency [2] | Potency [3]

CC(=O)NNC(=O)N1Cc2ccccc2Oc2ccc(Cl)cc21
inactive: activation [1] -0.739% | Potency [2] | Potency [3]

Cc1cccc(C)c1OCC(C)N (stereo not drawn)
inactive: activation [1] 8.37% and -22.7% | Potency [2] | Potency [3]

CN(C)S(=O)(=O)c1ccc2c(c1)/C(=C/c1cc3c([nH]1)CCCC3)C(=O)N2
inactive: Potency [2] | Potency [3]
active: Potency [1] 6.75 µM

CCCCC1CCN(CCCN2C(=O)CCc3ccccc32)CC1
inactive: activation [1] -5.25% | Potency [4] | Potency [5] | Potency [6] | Potency [7] | Potency [3] | Potency [8] | Potency [9] | Potency [10]

OC(CN1CCC(Cc2ccc(F)cc2)CC1)c1ccc(Cl)cc1 (stereo not drawn)
inactive: activation [1] 5.08% and 40.7% | Potency [2] | Potency [3]

O=C(Nc1nc2ccccc2n1CCN1CCOCC1)c1cccc([N+](=O)[O-])c1
inactive: activation [1] 5.07% and -24.4% | Potency [2] | viability [11] 112% | Potency [12]

CN1CCN(CCCN2c3ccccc3Sc3ccc(C(F)(F)F)cc32)CC1
inactive: activation [1] -19.8% and -3.33% and -47.4% | Potency [2] | Potency [14]
active: Potency [11] 16.6 µM | Potency [13] 20.9 µM

CN(C)CCCN1c2ccccc2Sc2ccc(Cl)cc21
inactive: activation [1] -15.3% | Potency [2] | Potency [3]

NC/C=C\C(=O)O
inactive: activation [1] 28.9% | Potency [2] | Potency [3]

COCCOc1cc2nc[nH]c(=O)c2cc1OCCOC
inactive: activation [1] -30.8% | Potency [2] | Potency [3]

N[C@H](C(=O)O)[C@H]1C[C@@H]1C(=O)O
inactive: activation [1] 6.82% | Potency [2] | Potency [3]

O=C(O)CCC/C=C\C[C@@H]1[C@@H](/C=C/[C@H](O)C2Cc3ccccc3C2)[C@@H](F)C[C@@H]1O
inactive: activation [1] -5.22% | Potency [2] | Potency [3]

COc1cccc(-c2cc(=O)c3ccccc3o2)c1N
active: Potency [15] 5.25 µM
inactive: activation [1] 10.5% and -44.6% | Potency [2] | Potency [3] | viability [11] 100% | Potency [14]

COc1cccc(C(=O)NCCN2CCN(c3ccc(Cl)cc3)CC2)c1
inactive: activation [1] -34.4% | Potency [2] | Potency [3]

COc1cc2c3c(cc4ccccc4c3c1O)NC2=O
active: Potency [7] 14.2 µM
inactive: activation [1] -8.93% | Potency [4] | Potency [5] | Potency [6]

CCN(CC)CCn1c(=O)c(Cc2ccc(OC)cc2)nc2ccccc21
inactive: activation [1] 3.86% and 2.44% | Potency [2] | viability [11] 107% | Potency [15] | Potency [13] | Potency [12] | Potency [14] | Potency [16] | Potency [17]

COc1ccc(CCN(C)CCCC(C#N)(c2ccc(OC)c(OC)c2)C(C)C)cc1OC (stereo not drawn)
inactive: activation [1] -12.4% and 7.69% | Potency [2] | Potency [3] | viability [11] 94.7% | Potency [17]

CC(C)(Oc1ccc(C2CC2(Cl)Cl)cc1)C(=O)O (stereo not drawn)
inactive: activation [1] -8.47% and 20.1% and -16.4% | Potency [2] | Potency [3] | viability [11] 114% | Potency [13] | Potency [12] | Potency [14] | Potency [16] | Potency [17]

OCCN1CCN(CCCN2c3ccccc3Sc3ccc(C(F)(F)F)cc32)CC1
inactive: activation [1] 21.2% and 6.21% and -4.78% | Potency [2] | Potency [14]
active: Potency [11] 20.9 µM | Potency [15] 18.6 µM | Potency [12] 18.6 µM | Potency [16] 29.5 µM

COc1cc(O)c2c(c1)C1OC1C[C@H](O)[C@H](O)C(=O)/C=C\C[C@H](C)OC2=O (stereo partly drawn)
active: Potency [1] 21.3 µM
inactive: Potency [4] | Potency [5] | Potency [6] | Potency [7] | Potency [3]

NC(=O)C(=O)O
inactive: activation [1] -8.72% | Potency [2] | Potency [3]
